AmpC det inh = blocks E. coli AmpC beta-lactamase in presence of detergent; Potency, µM (top dose mostly 28.7 µM); hit rate 0.09% among 71,000; purified AmpC, nitrocefin hydrolysis with detergent; active = well fitted curve in the direction sought with a large enough effect; inconclusive = small, poorly fitted or top-dose-only effect
Target sequence (P00811 whole entry, looked up): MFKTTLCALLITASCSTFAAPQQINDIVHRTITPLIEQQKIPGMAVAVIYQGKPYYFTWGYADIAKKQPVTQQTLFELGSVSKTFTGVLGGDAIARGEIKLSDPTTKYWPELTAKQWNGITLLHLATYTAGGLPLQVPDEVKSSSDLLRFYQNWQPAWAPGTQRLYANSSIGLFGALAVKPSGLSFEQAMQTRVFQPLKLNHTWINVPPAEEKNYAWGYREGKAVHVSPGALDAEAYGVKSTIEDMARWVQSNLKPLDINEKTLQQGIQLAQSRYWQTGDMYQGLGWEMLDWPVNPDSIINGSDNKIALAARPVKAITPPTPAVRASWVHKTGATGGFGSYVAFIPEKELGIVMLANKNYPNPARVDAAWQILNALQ
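E. coli AmpC (5.3 nM) in 20 mM phosphate pH 7.0 with 0.01% Triton X-100, preincubated 15 min RT with compound; nitrocefin (2 uL of 800 uM stock) hydrolysis followed by 480 nm absorbance every 20 s over 4 min.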
SmPrx2 inh = inhibitors of Schistosoma mansoni peroxiredoxin 2; S. mansoni Prx2 activity coupled to TGR/GSH (TGR is thioredoxin glutathione reductase), NADPH fluorescence loss, qHTS; Potency, µM; hit rate 0.07% among 65,000; AID 448
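Prx2 activity was followed as the loss of NADPH fluorescence (ex 365/em 450 nm), read every 30 sec for 8 min after H2O2 start. The enzyme mix (50 nM Prx2, 25 nM TGR, GSH, NADPH; pH 7.4 phosphate buffer) was incubated with compound for 15 min at room temperature first.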
AmpC nodet inh = AmpC beta-lactamase inhibition, detergent-free assay; AmpC nitrocefin hydrolysis, absorbance 480 nm, no detergent; Potency, µM (highest dose often 28.7 µM); hit rate 1.8% among 71,000; P00811
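Enzyme, pH 7.0 phosphate. Compound titrations were pre-incubated with AmpC for 15 min at room temperature before nitrocefin (stock 800 uM) addition; product formation was recorded at 480 nm every 20 s for 4 min.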
Anthrax LT inh = inhibitors of anthrax lethal toxin internalization. Potency, µM (doses to about 40 µM), actives largely listed as inhibitors. hit rate 0.67% among 70,000. Cells, anthrax lethal toxin internalization, FRET ratio (460/530); also: nearly all actives have a fitted effect of over 50% in size
Numbers stand for hits; - = inactive; ? = inconclusive; . = no result shown; ! = not active in a repeat; [ ] = dose if it differs, or a comment. Hits are enriched below; roughly 2.4% of the tested compounds scored in any of these assays. Unless noted, calls follow the shape of the full dose curve.

SMILES | AmpC det inh | SmPrx2 inh | AmpC nodet inh | Anthrax LT inh
CCc1ccc(C2CC(c3ccccc3C)n3nc(N)nc3N2)cc1 (stereo not drawn) | - | - | - | -
CCOc1ccc(C2C(C#N)=C(N)Oc3n[nH]c(C)c32)cc1OC(=O)C1CC1 (stereo not drawn) | - | - | - | -
CCCCC/C=C\C/C=C\C/C=C\C/C=C\CCCC(=O)NCC(=O)O | - | - | - | -
Cc1cc(C(=O)N2CCN(c3ncccn3)CC2)sc1-c1ccccc1 | - | - | - | -
Cc1ccc(CNc2ccc(N3CCOCC3)cc2)s1 | - | - | - | -
O=C(C1=C(O)C(=O)N(Cc2ccccc2)C1c1ccncc1)c1ccco1 (stereo not drawn) | - | - | - | -
CCOC(=O)c1c(C)n(CCOC)c2ccc(O)cc12 | - | - | - | -
O=C(c1ccc(CSCc2ccccc2F)o1)N1CCN(c2ccc(N3CCOCC3)nn2)CC1 | - | - | - | 7.9µM
c1cncc(CSc2nnc(-c3cccnc3)n2Cc2ccco2)c1 | - | - | - | -
CCCc1cc2c(n1Cc1ccc(C)cc1)C(C)C1CN(C(=O)c3ccccc3)C(C)(C(=O)OC)C21 (stereo not drawn) | - | - | - | ?
Cc1cc(-n2c(SCC(=O)NCc3cccs3)nc3n[nH]c(C)c3c2=N)ccc1Cl | - | - | - | 10µM
Cc1ccc(-c2nnn(CC(=O)Nc3ccc(S(=O)(=O)N4CCC(C)CC4)cc3)n2)cc1 | - | - | 13µM | -
COc1ccc2c(c[n+](C)c3c4cc5c(cc4ccc23)OCO5)c1OC | - | - | - | 25µM
CC1(C)OC(=O)C(=C2CCCN2)C(=O)O1 | - | . | - | -
O=c1cc(N2CCCC2)[nH]c(=O)n1-c1ccc(Cl)cc1 | - | - | - | -
Cc1cc(-c2cc(C)c(O)c(C(C)(C)C)c2)cc(C(C)(C)C)c1O | -[5.75 µM] | - | -[5.75 µM] | 2.5µM
CCOC(=O)c1ccc(NC2c3ccccc3C(=O)N2c2cccnc2)cc1 (stereo not drawn) | - | - | - | -
Cc1ccc(C2CC(c3cccc(Cl)c3)n3nc(N)nc3N2)cc1 (stereo not drawn) | - | - | - | -
Cc1ccc(CNC(=O)CS(=O)Cc2nc(-c3ccccc3C)oc2C)cc1 (stereo not drawn) | - | - | - | ?
Cc1nnc(N2C(=O)C(O)=C(C(=O)c3ccco3)C2c2ccc(F)cc2)s1 (stereo not drawn) | - | - | 3.98µM[single pt active] | -
CCCSc1nc2c(c(=O)[nH]c(=O)n2C)n1C | - | - | - | -
Clc1ccc2c(NC3CCC(N4CCCCC4)CC3)ccnc2c1 (stereo not drawn) | -[5.75 µM] | - | -[5.75 µM] | 2.5µM
O=C(NC1CCCCC1)NC1CCN(S(=O)(=O)c2ccc3c(c2)OCCO3)CC1 | - | - | 10µM[single pt active] | ?
CCSc1nnc(NC(=O)c2ccc(Br)s2)s1 | - | - | 10µM | .
COC(=O)C(Cc1ccc(O)cc1)NC(=O)c1ccccc1OC (stereo not drawn) | - | - | - | ?
SMILES | AmpC det inh | SmPrx2 inh | AmpC nodet inh | Anthrax LT inh
CC1CCN(c2nncc3ccccc23)CC1 | - | - | - | -
CCCCC/C=C\C/C=C\C/C=C\C/C=C\CCCC(=O)Nc1ccc(O)cc1 | - | - | 10µM | ?
COc1ccc(CNC(=O)CS(=O)Cc2nc(-c3ccc(C)cc3)oc2C)cc1 (stereo not drawn) | - | - | - | -
COCCCNCC(=O)Nc1ccc(OC(F)(F)F)cc1 | - | - | - | -
CC1CC(C)CN(C(=O)C(NS(=O)(=O)c2ccc3c(c2)oc(=O)n3C)C(C)C)C1 (stereo not drawn) | - | - | 4µM[single pt active] | -
O=C(Nc1ccccc1)c1ccc2nc(-c3ccco3)c(-c3ccco3)nc2c1 | - | - | - | ?
CCOC(=O)c1c(C)n(C)c2ccc(OCC(O)Cn3nc(C)c(Br)c3C)cc12 (stereo not drawn) | - | - | - | 10µM
Cc1ccccc1NC(=O)NCCN1C(=O)C2C3C=CC(C3)C2C1=O (stereo not drawn) | - | - | 2µM[single pt active] | -
CC(C)CNC(=O)c1noc2c1CCCC2 | - | - | 3.98µM[single pt active] | -
CC(NC(=O)CCNS(=O)(=O)c1ccc2c(c1)c(=O)n(C)c(=O)n2C)c1ccccc1 (stereo not drawn) | - | - | - | -
COc1ccc(N2CSC3=C(C#N)C(c4cccc(OC)c4OC)CC(=O)N3C2)cc1 (stereo not drawn) | - | - | 3.98µM[single pt active] | -
O=c1c(-c2ccccc2)coc2c(CN3CCCC3)c(O)ccc12 | - | - | - | -
CC1=C2[C@@H]3OC(=O)[C@H](C)[C@H]3CC[C@@]2(C)C=CC1=O | - | - | - | -
O=C(COc1ccccc1)Nc1cccc(-c2nnc(-c3ccccc3)o2)c1 | - | - | - | 10µM
c1ccc(CC2CCN(c3nc4ccccc4n4nnnc34)CC2)cc1 | - | - | 13µM | -
COc1ccccc1N1CCN(C(=O)CCCC2=NS(=O)(=O)c3ccccc3N2)CC1 | - | - | 4µM[single pt active] | -
O=c1cc(-c2ccc(O)cc2)oc2cc(O)cc(O)c12 | - | - | 4µM! | -
CCc1ccc(NC(=O)c2cc(CC(C)C)on2)cc1 | - | - | 4µM[single pt active] | -

Screening data: PubChem BioAssay, National Center for Advancing Translational Sciences (NCATS)
